Hits are enriched below; roughly 10% of the tested compounds scored in any of these assays.
hNpr1 antagonist: blocks ANP-stimulated signaling of human Npr1 receptor; AID 1347048; HEK293 hNpr1 GloSensor cGMP, ANP-stimulated luminescence; hit rate 1.6% among 76,000; Potency, µM (titrated, usually from 46.3 µM), most hits filed as inhibitors; calls by dose curve; further: nearly all actives have a fitted effect of over 60% in size
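HEK293 cells stably expressing human Npr1 and cGMP GloSensor pGS-40F, loaded 2 h with 2% GloSensor reagent, given compound 30 min at room temperature. Luminescence read before and 20 min after 0.1 nM hNppA.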
FLuc inh: Photinus pyralis luciferase inhibition. P08659. purified P. pyralis luciferase, luminescence, biochemical. Potency, µM (series often up to 115 µM), most hits filed as inhibitors. hit rate 2.5% among 76,000. AID 1347043; further: nearly all actives have a fitted effect of over 65% in size
Target sequence (P08659 whole entry, looked up): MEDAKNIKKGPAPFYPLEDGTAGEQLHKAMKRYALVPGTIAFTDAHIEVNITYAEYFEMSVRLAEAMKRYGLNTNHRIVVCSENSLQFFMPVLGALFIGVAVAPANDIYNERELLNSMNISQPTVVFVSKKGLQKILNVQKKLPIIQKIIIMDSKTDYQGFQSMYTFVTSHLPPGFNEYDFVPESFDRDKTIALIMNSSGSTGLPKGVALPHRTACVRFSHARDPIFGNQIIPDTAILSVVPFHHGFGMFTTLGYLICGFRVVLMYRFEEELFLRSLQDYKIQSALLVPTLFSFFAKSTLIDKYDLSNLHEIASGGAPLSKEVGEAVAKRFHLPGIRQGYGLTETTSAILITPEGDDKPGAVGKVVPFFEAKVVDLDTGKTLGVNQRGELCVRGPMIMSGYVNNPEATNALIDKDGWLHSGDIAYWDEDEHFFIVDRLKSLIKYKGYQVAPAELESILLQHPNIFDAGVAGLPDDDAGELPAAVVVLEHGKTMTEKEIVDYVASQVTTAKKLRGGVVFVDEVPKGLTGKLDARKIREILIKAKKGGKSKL
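Inhibitors were tested against purified firefly luciferase in a biochemical, low-substrate format (both substrates at 10uM) and luminescence measured with a CCD imager.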
3T3 cytotox: kills NIH 3T3 cells; hit rate 4.3% among 94,000; Potency, µM (titrated, usually from 96.7 µM), usual class: inhibitors; AID 1345082; NIH 3T3 viability, CellTiter-Glo ATP luminescence, 48-72 h; further: nearly all actives have a fitted effect of over 55% in size
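First NIH 3T3 cells are plated at 400 cells/well; next compound is pinned in; then plates incubate 48 or 72 hr at 37 °C; finally CellTiter-Glo is added and luminescence read after 10 min.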
GPT2 inh: GPT2 alanine aminotransferase inhibition; Potency, µM (highest dose often 57.7 µM), usual class: inhibitors; Q8TD30; Recombinant GPT2, coupled pyruvate oxidase/HRP Amplex Red fluorescence; hit rate 0.25% among 100,000; further: nearly all actives have a fitted effect of over 60% in size
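Fluorescence of coupled pyruvate oxidase/HRP/Amplex Red system (50uM Amplex, 30 min, dark) reports pyruvate formed by GPT2. Enzyme reaction: 10ng/uL GPT2, 2mM L-alanine, 250uM a-KG, 30 min room temperature, pH 7.5; 50uM AOA control.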
HEK293 tox: kills HEK 293 cells | hit rate 6.6% among 94,000 | Potency, µM (titrated, usually from 115 µM), hits mostly inhibitors | AID 1345083 | HEK 293 viability, ATP luminescence (CellTiter-Glo), 48-72 h; further: nearly all actives have a fitted effect of over 60% in size
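CellTiter-Glo luminescence (cellular ATP) was read after 48 or 72 hr of compound exposure at 37 degree Celsius. Cells were HEK 293 plated at 250 cells/well.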
Each line names hits and unclear results; the compound was inactive in the other large screens. Unless noted, the call rests on the fitted dose curve; in most records, active means well fitted curve in the direction sought with a large enough effect; inconclusive means small, poorly fitted or top-dose-only effect, or another doubt; inactive means no such curve, though single readings can be large; an effect the other way counts as inactive or inconclusive.

O=C(Nc1ccccc1)c1nc2c(o1)CCN(Cc1cccs1)CC2	hNpr1 antagonist 7.9µM, FLuc inh inconclusive, 3T3 cytotox inconclusive, HEK293 tox inconclusive
COc1ccccc1-c1ccc2ncc(Nc3ccnc(N4CCOCC4)c3)n2n1	3T3 cytotox inconclusive, HEK293 tox inconclusive
CS(=O)(=O)c1ccc(-c2cnc([C@@H]3COCCN3Cc3ccc(Cl)cc3)[nH]2)cc1	3T3 cytotox inconclusive, HEK293 tox 79µM
COCCCNC(=O)N1CC[C@H]2C(=O)NCCCCCCN(Cc3ccncc3)[C@@H]2C1	none
O=C(NCc1cccc(Cl)c1)C1CCN(C(=O)c2ncn3c2COC(c2ccccc2)C3)CC1 (stereo not drawn)	FLuc inh 20µM
O=C(Cc1cccc(Cl)c1)N1CCC2(CC1)CC(c1cccc(C(F)(F)F)c1)=NO2	3T3 cytotox inconclusive, HEK293 tox 28µM (no result: hNpr1 antagonist, FLuc inh, GPT2 inh)
O=C1NCc2ccccc2CC12CCN(Cc1ccc(Cl)o1)C2 (stereo not drawn)	HEK293 tox inconclusive (no result: hNpr1 antagonist, FLuc inh)
CC(C)(C)c1cccc(CN2CCC3(CCNCC3)C2)c1O	3T3 cytotox 22µM, HEK293 tox 22µM
COc1ccccc1C(=O)Nc1ccc([C@@H](O)[C@H]2COCC(=O)N2Cc2ccccc2F)cc1	HEK293 tox inconclusive
C#CCNC(=O)c1nc(-c2ccc(Cl)cc2)c2ccccn12	FLuc inh 45µM, 3T3 cytotox inconclusive, HEK293 tox inconclusive
Cc1ccc(-c2cc(C(=O)N3CCN(Cc4ccccc4)CC3)c3cnn(C)c3n2)c(C)c1	3T3 cytotox inconclusive, HEK293 tox inconclusive (no result: hNpr1 antagonist, FLuc inh)
CCOC(=O)C1(C/C=C/c2ccccc2)CCCN(C(=O)C2CCOCC2)C1 (stereo not drawn)	HEK293 tox 89.1µM
Cc1ccc(C(=O)N2CCC(n3cnnc3-c3ccccc3)CC2)cc1C	none (no result: hNpr1 antagonist, FLuc inh)
Cn1nccc1C(=O)N1CC(c2ncc3c(-c4cccc(C(F)(F)F)c4)nccn23)C1	3T3 cytotox inconclusive, HEK293 tox inconclusive
O=C(NCC1CCCN(C(=O)c2ccc3[nH]ccc3c2)C1)c1ccc(-c2ccccc2)cc1 (stereo not drawn)	hNpr1 antagonist 11.2µM, FLuc inh inconclusive, 3T3 cytotox inconclusive, HEK293 tox 17.8µM
O=C(Nc1cc(F)cc(F)c1)C1CCN(C(=O)c2ncn3c2COC(c2ccc(F)cc2)C3)CC1 (stereo not drawn)	hNpr1 antagonist inconclusive, FLuc inh 35µM, 3T3 cytotox inconclusive, HEK293 tox inconclusive
CCN1C(=O)C2(CCN(S(=O)(=O)c3ccc(Cl)cc3C)CC2)c2ccccc21	3T3 cytotox inconclusive, HEK293 tox 10µM
CC(C)N[C@H]1C[C@@H](Cc2cc(CC3CCCCC3)on2)C1(C)C	3T3 cytotox 45µM, HEK293 tox 32µM
CCS[C@H]1CCN2C(=O)c3cc(-c4ccc(F)cc4F)ccc3NC(=O)[C@H]12	hNpr1 antagonist inconclusive, 3T3 cytotox inconclusive, HEK293 tox 56µM
Cc1cc(F)ccc1NC(=O)c1cc(-c2ccc[nH]2)n[nH]1	FLuc inh 40µM, HEK293 tox inconclusive
COc1cccc(C(CC(=O)NCC(C)C)c2c[nH]c3ccccc23)c1 (stereo not drawn)	none
CCCNC(=O)[C@@H]1Cc2cn(Cc3c(C)noc3C)c3cccc(c23)[C@H](CC(C)C)N1	3T3 cytotox 71µM, HEK293 tox 25µM
O=C(NCC1CCCN(C(=O)c2ccsc2)C1)c1ccc(-c2ccccc2)cc1 (stereo not drawn)	hNpr1 antagonist inconclusive, FLuc inh inconclusive, 3T3 cytotox inconclusive, HEK293 tox 44.7µM
Cc1noc(-c2ccc(OC(F)(F)F)cc2)c1C(=O)NCCCc1ccccc1	3T3 cytotox inconclusive, HEK293 tox 71µM
O=[N+]([O-])c1ccccc1CN1C[C@H](O)C[C@H]1c1nc(Cc2ccc(F)cc2Cl)no1	FLuc inh inconclusive, 3T3 cytotox inconclusive, HEK293 tox 112µM
COc1ccc(NC(=O)Cn2c(-c3ccccc3)nc(C)cc2=O)cc1	3T3 cytotox inconclusive, HEK293 tox inconclusive
CC(C)(C)c1ccc(-c2cc(C[C@H]3CNCC[C@H]3CC(=O)N3CCC(n4c(=O)[nH]c5ccccc54)CC3)no2)cc1	3T3 cytotox 25µM, HEK293 tox 22µM
CCC1(N2CCN(S(=O)(=O)c3ccc(Cl)s3)CC2)CCN(S(C)(=O)=O)C1 (stereo not drawn)	3T3 cytotox inconclusive, HEK293 tox inconclusive
COc1ccc(-c2cccc(C(=O)NCC(C)C)c2)nn1	3T3 cytotox inconclusive (no result: hNpr1 antagonist, FLuc inh, GPT2 inh)
O=C(CN1CCOCC1)N[C@@H]1CCOC[C@H]1Oc1ccc(C(=O)O)cc1	none
c1ccc2sc([C@H]3CCN(CC4CCCCC4)C3)nc2c1	3T3 cytotox inconclusive, HEK293 tox inconclusive
CCCCN(Cc1ccccc1)Cc1cn[nH]c1-c1ccc(OC)cc1OC	3T3 cytotox inconclusive, HEK293 tox inconclusive
O=C(c1ccc2oc(-c3ccc(C(F)(F)F)cc3)nc2c1)N1CCOCC1	3T3 cytotox inconclusive, HEK293 tox inconclusive
COc1ccc(CC(=O)N2CCC(c3n[nH]c(=O)n3-c3ccc(C)cc3)CC2)cc1	3T3 cytotox 31.6µM
CN(Cc1ccc(Oc2ncccn2)cc1)CC1CCN(CCc2ccc(F)cc2)CC1	3T3 cytotox 50µM, HEK293 tox inconclusive
CC1CCC(NC(=O)c2cc(-c3ccc[nH]3)n[nH]2)CC1 (stereo not drawn)	FLuc inh inconclusive
O=c1c2c(n(Cc3ccccc3)n1-c1ccccc1)CN(Cc1ccc3c(c1)CCO3)CC2	hNpr1 antagonist inconclusive, 3T3 cytotox inconclusive, HEK293 tox inconclusive
O=C(C1CCN(C(=O)C2CC2)C1)N1CCC(c2nc3ncccc3[nH]2)CC1 (stereo not drawn)	none (no result: hNpr1 antagonist, FLuc inh)
O[C@@H]1C[C@@H](c2nc(-c3ccc(F)cc3)no2)N(CC2CCCCC2)C1	FLuc inh inconclusive
O=C(c1ccc2cc[nH]c2c1)N1CCC2(CC1)N=C(c1cccc(Br)c1)NO2	hNpr1 antagonist inconclusive, 3T3 cytotox inconclusive, HEK293 tox inconclusive
COc1cccc(-c2ccc(C(=O)N3CCC(NC(=O)c4ccc(C)cc4)CC3)cc2)c1	HEK293 tox inconclusive (no result: hNpr1 antagonist, FLuc inh)
CN(C)c1ccc(CN2CC[C@H](c3nc4ccc(C(F)(F)F)cc4[nH]3)C2)cc1	hNpr1 antagonist inconclusive, 3T3 cytotox 32µM, HEK293 tox 32µM
Cc1cc(=O)n(CC(=O)Nc2ccc(Cl)cc2)c(N2CCC(C)CC2)n1	3T3 cytotox inconclusive, HEK293 tox 39.8µM
Cc1ccc(Cn2cc(-c3ccncc3)cc2C(=O)NC2CC2)cc1	FLuc inh 44.7µM, 3T3 cytotox inconclusive, GPT2 inh inconclusive, HEK293 tox inconclusive
CSc1ccc(NC(=O)c2cc(-c3ccc[nH]3)n[nH]2)cc1	FLuc inh 4.5µM
O=C(CC1CC1)N[C@@H]1CN(Cc2ccccc2)C[C@H]1CO	none

Compound activity: PubChem, National Center for Advancing Translational Sciences (NCATS)
